An excerpt weighted towards active compounds, which were near 3.4% of everything screened.
MITF primary: human MITF inhibition, primary screen. 650,000 tested, 0.91% active. O75030. inhibition, % at 2.6 µM. AlphaScreen MITF homodimerization, bead proximity signal. AID 1259374; in the data active = inhibition above about 50%;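 note: 0% = vehicle wells with protein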
Target sequence (O75030 whole entry, looked up): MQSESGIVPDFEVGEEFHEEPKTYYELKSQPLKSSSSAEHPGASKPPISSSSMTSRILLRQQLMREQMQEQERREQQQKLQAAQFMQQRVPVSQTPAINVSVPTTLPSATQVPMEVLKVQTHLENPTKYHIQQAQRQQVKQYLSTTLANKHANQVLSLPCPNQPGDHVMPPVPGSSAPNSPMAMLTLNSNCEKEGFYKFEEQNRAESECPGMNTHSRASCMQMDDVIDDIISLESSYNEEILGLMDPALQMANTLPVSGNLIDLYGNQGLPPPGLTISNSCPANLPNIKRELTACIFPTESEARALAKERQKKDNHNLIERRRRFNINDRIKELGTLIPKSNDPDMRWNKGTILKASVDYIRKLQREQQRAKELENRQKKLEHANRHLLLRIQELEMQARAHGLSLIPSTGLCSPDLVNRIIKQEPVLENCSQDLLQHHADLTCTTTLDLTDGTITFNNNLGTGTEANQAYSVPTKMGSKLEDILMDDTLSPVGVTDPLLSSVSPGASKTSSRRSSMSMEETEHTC
GPR151 ag: human GPR151 activation. AID 1508602. PathHunter beta-arrestin GPR151 cells, luminescence. Q8TDV0. 650,000 tested, 1% active. activation, % at 11.2 µM; in the data active = activation above about 4.9%;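 note: 0% = median of compound wells and 100% = cells with positive control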
FBW7 act: human FBW7 E3 ligase activation, primary screen; 650,000 tested, 0.13% active; AlphaScreen FBW7–phospho-cyclin E peptide binding, activator screen; normalized activity (activation), % at 26.1 µM; in the data active = normalized activity above about 1.9%;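 note: purified mutant Fbw7 with reduced substrate affinity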
TEAD-YAP inh: TEAD-YAP interaction inhibition; AID 1259422; 640,000 tested, 1.4% active; HEK-TIYL cells, TEAD-Gal4/YAP UAS-luciferase luminescence; inhibition, % at 9.12 µM; in the data active = inhibition above about 32%;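 note: 0% = median of test compound wells and 100% = reference inhibitor wells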
The depositor's hits bear a star.

SMILES | MITF primary | GPR151 ag | FBW7 act | TEAD-YAP inh
Cc1ccc(N2CCN(C(=O)c3sc4ncn(Cc5cccc(F)c5)c(=O)c4c3C)CC2C)cc1 (stereo not given) | 6.7 | -0.3 | -0.2 | 11.8
COc1cccc(C2NC(=S)NC(c3ccccc3)=C2C(C)=O)c1 (stereo not given) | 1.5 | 1.4 | -0.1 | 49.6*
O=C(Nc1nnc(-c2ccc(F)cc2)o1)c1cccc(C(F)(F)F)c1 | -8.4 | 1.1 | -0.1 | 69.4*
O=c1[nH]c(/C=C/c2ccc3c(c2)OCO3)nc2ccccc12 | 10.0 | -7.8 | -0.1 | 56.1*
CCCCN1C(=O)C(=O)c2cc(Br)ccc21 | 4.1 | 2.3 | -0.2 | 41.4*
Cc1ccc(S(=O)(=O)NC(=O)Nc2ccc(-c3nc4ccc(C)cc4s3)cc2)cc1 | 16.0 | -8.6 | 0.1 | 90.8*
COc1cc(NC(=O)c2cncc(-c3cccs3)c2)cc(OC)c1OC | 6.7 | -0.4 | 0.1 | 39.3*
CCOc1cc(Br)c(/C=C2/NC(=O)NC2=O)cc1OCC | 6.6 | 0.5 | -0.1 | 44.1*
O=C(NC1CCCCCCC1)c1cccc(N2CCCC2=O)c1 | -8.1 | -0.1 | -0.1 | 45.9*
Cc1ccc(NC(=O)c2n[nH]c3ccccc23)cc1 | 15.0 | -6.6 | 0.2 | 45.0*
COc1cccc(/C=C/c2nc3ccccc3c(=O)[nH]2)c1O | 15.1 | -10.8 | 0.3 | 64.9*
CC(=O)c1cccc(-c2cnn3c(Nc4cccc(N(C)C)c4)ccnc23)c1 | 13.4 | 0.6 | 0.0 | -28.1
CC1CCC(N2CCN(C(=O)c3ccccc3)CC2)CC1 (stereo not given) | 42.7 | 0.6 | -0.2 | -10.8
COc1ccc(NC(=O)c2cccc(NC(=O)CCC(=O)O)c2)c(OC)c1 | 4.3 | 0.4 | 0.1 | 1.4
O=C(CCl)NC(Cc1ccccc1)c1ccccc1 (stereo not given) | 11.0 | 0.0 | 0.0 | 57.8*
O=S(=O)(c1ccc2ccccc2c1)N1CCN(Cc2ccccc2C(F)(F)F)CC1 | 10.6 | 1.1 | -0.1 | -5.4
Cc1cccc(C(=O)N2CCC3(CC2)CC3C(=O)NCCCc2ccncc2)c1C (stereo not given) | 1.4 | 1.1 | 0.3 | -12.2
Cn1c(SCC(N)=O)nnc1-c1cccc([N+](=O)[O-])c1 | -10.1 | -1.3 | 0.0 | -8.0
Oc1cccc2ccc(/C=N/Nc3ccc4ccccc4n3)nc12 | -10.0 | -2.7 | -0.1 | 33.4*
CCCCCn1c(CCCNC(=O)CCC)nc2ccccc21 | -0.7 | 0.4 | 0.1 | 13.4
CCCOC(=O)c1ccc(NC(=O)CSc2ccccc2)cc1 | 3.0 | 0.2 | 0.0 | -10.6
c1cnc(Nc2nc(NCc3nc4ccccc4[nH]3)c3ncn(-c4ccsc4)c3n2)nc1 | -18.4 | -1.0 | 50.1* | 69.3*
O=S(=O)(NN=C1CCCCC1)c1ccccc1 | -5.0 | -1.9 | -0.1 | -5.2
COc1cc(OC)c(-c2c3cc(O)c(=O)cc-3oc3cc(O)c(O)cc23)cc1OC | 110.0* | -1.0 | -0.2 | 7.8
COc1ccc(-c2noc(CSc3nnc(C)n3-c3ccccc3)n2)cc1OC | -8.2 | -0.6 | -0.3 | -4.3
SMILES | MITF primary | GPR151 ag | FBW7 act | TEAD-YAP inh
CCOC(=O)C1CCN(C(=O)CSc2nnc(C(C)C)n2N)CC1 | -1.3 | 0.6 | 0.1 | 11.6
COc1ccc(C(=O)Nc2cc(C)ccc2O)cc1 | -4.8 | -9.2 | 0.0 | 44.1*
CCN(CC)c1ccc(N=Nc2ncn[nH]2)cc1 | 35.8 | -1.0 | -2.0 | 44.4*
O=C1N/C(=C/c2cccc(F)c2)C(=O)N1Cc1ccc(Br)cc1 | 0.7 | -0.7 | 0.5 | 55.0*
CCCN1C=C(C(=O)OC)C(c2cccc(Oc3ccccc3)c2)C(C(=O)OC)=C1 | -20.3 | -1.3 | 2.1* | -4.3
CCCCCn1c(=O)[nH]c2ccccc21 | -2.3 | 2.2 | 0.1 | -5.7
c1ccc(-n2cnc3c(NCCN4CCOCC4)nc(Nc4cnccn4)nc32)cc1 | 12.5 | -1.2 | 0.3 | 48.1*
O=C(O)CSc1ccc(C(=O)Nc2ccccc2C(F)(F)F)cc1[N+](=O)[O-] | -7.5 | -0.9 | 0.0 | -3.8
Cc1cc(C2C(C#N)=C(N)OC3=C2C(=O)CC(C)(C)C3)ccc1N1CCCC1 (stereo not given) | 8.8 | 0.0 | 0.0 | 3.7
Nc1cccc(-c2nc(NCCc3ccc(O)cc3)c3ncn(-c4ccccc4)c3n2)c1 | -0.3 | -1.0 | -0.1 | 37.7*
COc1ccc(-c2nnc(SCC(=O)N3CC(=O)Nc4ccccc43)n2C(C)C)cc1 | -3.1 | 1.3 | -0.1 | 9.1
COc1cccc(NC(=O)CSc2nc3cc4c(cc3cc2C#N)OCCO4)c1 | -2.9 | 0.1 | 0.1 | 45.1*
O=C(Nc1ccccc1C(=O)NCc1ccccc1)c1ccc(CN2CCOCC2)cc1 | -6.7 | -0.6 | 0.0 | 51.6*
O=C(c1ccc(CS(=O)c2ccccc2)o1)N1CCN(c2ccccc2)CC1 (stereo not given) | 10.0 | 0.7 | 0.1 | 42.0*
CCOC(=O)N1CCc2c(sc3c2C(=O)NC(/C=C\c2ccccc2)N3)C1 (stereo not given) | -9.5 | 0.7 | -0.1 | 50.5*
CC(=O)c1c(C)oc2ccc(N(C(C)=O)S(=O)(=O)c3cccc4cccnc34)cc12 | 6.2 | 0.7 | 0.0 | 52.4*
COc1ccc2c(c1)c(=O)oc1cc(OCC(=O)N(C)c3ccccc3)ccc12 | 52.1* | -0.2 | 0.8 | -0.1
COc1ccc([C@H]2C(C#N)=C(N)OC3=C2C(=O)CC(C)(C)C3)c([N+](=O)[O-])c1OC | 16.9 | 0.4 | 0.1 | -7.1
Cc1cc(S(=O)(=O)N2CCN(c3ccccc3O)CC2)c(C)s1 | 22.4 | 0.5 | 0.0 | -0.1
O=C(Nc1ccc2[nH]ncc2c1)[C@H]1CCCN1C(=O)C(O)c1ccc(Cl)cc1 (stereo not given in full) | 4.8 | -0.7 | -0.3 | -1.3
Cc1nnc(SCC2CCCO2)n1Cc1ccccc1 (stereo not given) | -15.1 | 1.5 | 0.0 | 3.5
COc1cc(OC)cc(C(=O)N/N=C(\C)CC(=O)Nc2cccc(C)c2C)c1 | -8.3 | 2.3 | 0.0 | 49.9*
CCOc1ccc(NC(=O)CSc2nc3c(c(=O)n2CC)SC(C)C3)cc1 (stereo not given) | 2.8 | -0.7 | 0.0 | 2.3
COC(=O)c1c(C)oc2ccc(NS(=O)(=O)c3ccc(C)cc3C)cc12 | -1.9 | 4.1 | -0.1 | 46.2*
O=C(Nc1nc(CCC(=O)N2CCCCCC2)cs1)NC1CCCCC1 | -1.8 | 1.9 | 0.1 | 40.8*
SMILES | MITF primary | GPR151 ag | FBW7 act | TEAD-YAP inh
Cc1nc(C(C)NC2CCN(c3cccc(NC(=O)c4ccncc4)c3)CC2)cs1 (stereo not given) | -3.3 | -0.7 | -0.1 | -22.8
CCN(C(=O)CCl)c1cccc2ccccc12 | -10.0 | 2.6 | -0.3 | 67.5*
O=C(/C=C/c1cccc([N+](=O)[O-])c1)Nn1cnc2ccccc2c1=O | -8.5 | 0.2 | 0.2 | 3.6
CC(=O)N(C1=C(N2CCCCC2)C(=O)c2ccccc2C1=O)c1ccccc1C | 14.1 | -1.8 | -0.1 | 36.4*
Cc1ccc(-n2nc3c(c2NC(=O)c2cc([N+](=O)[O-])ccc2Cl)CS(=O)(=O)C3)cc1 | 5.0 | 2.0 | -0.3 | 16.3
N#Cc1nc(N2CCCC2)nc(N2CCCC2)n1 | 4.4 | 0.2 | -0.1 | 37.4*

Screening results (PubChem BioAssay)
